Measurements reported in PubChem BioAssay AID1159580 (chemical genetic matrix, 2015).
Several values for one entry are separate records, joined by “and”; a condition that tells them apart may be missing. Equal values may be shown once. About 2,000 (36%) of roughly 5,500 compounds were called active. Roughly 18% stayed inconclusive and do not appear here. Cut-off read from the data, not from the text of the source: active = normalized growth mostly below about 0.91 (no sharp cut-off); inconclusive = no clear call, values can overlap the other calls; inactive = mostly above about 0.92. The list shows a part of the results.

Assay: chemical genetic growth profiling, strain panel (AID 1159580);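 note: tested at 20 µM; growth read once vehicle control cultures reached saturation at 30 °C; 1 = growth at the plate median or of vehicle wells; lower values mean less growth of the strain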
Conditions: S. cerevisiae deletion strains, growth OD

Measured: normalized growth

C1CCc2nnnn2CC1
inactive: locus YAL013W, strain DEP1, hits give low values 1.01 | locus YAL021C, strain ccr4, hits give low values 1.01 | locus YAL026C, strain drs2, hits give low values 1.01 | locus YAL030W, strain snc1, hits give low values 1 | locus YAL040C, strain CLN3, hits give low values 0.98 | locus YBL061C, strain skt5, hits give low values 1.01 | locus YBR009C, strain hhf1, hits give low values 1.01 | locus YBR021W, strain FUR4, hits give low values 1.01 | locus YBR023C, strain chs3, hits give low values 1.01 | locus YBR171W, strain sec66, hits give low values 1.01 | locus YBR229C, strain ROT2, hits give low values 1.01 | locus YBR231C, strain swc5, hits give low values 1 | locus YBR279W, strain paf1, hits give low values 1.01 | locus YCL011C, strain gbp2, hits give low values 1 | locus YCL016C, strain dcc1, hits give low values 1 | locus YCL029C, strain bik1, hits give low values 1.03 | locus YCL061C, strain MRC1 (second series), hits give low values 1 | locus YCL061C, strain MRC1, hits give low values 0.998 | locus YCL069W, strain vba3, hits give low values 1 | locus YCR088W, strain abp1, hits give low values 1.02 | locus YDL005C, strain med2, hits give low values 0.999 | locus YDL035C, strain GPR1, hits give low values 1.01 | locus YDL040C, strain nat1, hits give low values 1 | locus YDL074C, strain BRE1, hits give low values 1.03 | locus YDL101C, strain DUN1, hits give low values 1.03 | locus YDL134C, strain PPH21, hits give low values 1.01 | locus YDL185W, strain tfp1, hits give low values 1.01 | locus YDL192W, strain arf1, hits give low values 1.01 | locus YDR001C, strain nth1, hits give low values 1.01 | locus YDR069C, strain doa4, hits give low values 1.01 | locus YDR101C, strain arx1, hits give low values 1.01 | locus YDR137W, strain rgp1, hits give low values 1.02 | locus YDR150W, strain NUM1, hits give low values 1.01 and 1 | locus YDR159W, strain sac3, hits give low values 1 | locus YDR162C, strain NBP2, hits give low values 0.994 | locus YDR195W, strain ref2 0.985 | locus YDR297W, strain sur2, hits give low values 1.02 | locus YDR318W, strain mcm21, hits give low values 1.02 | locus YDR334W, strain swr1, hits give low values 1.01 | locus YDR335W, strain msn5, hits give low values 1.01 | locus YDR363W, strain ESC2, hits give low values 1.01 | locus YDR388W, hits give low values 1 | locus YDR392W, strain spt3, hits give low values 1.03 | locus YDR502C, strain sam2, hits give low values 1 | locus YEL003W, strain gim4, hits give low values 1.01 | locus YEL037C, strain rad23, hits give low values 1 | locus YEL061C, strain CIN8 (second series), hits give low values 1.01 | locus YEL061C, strain CIN8, hits give low values 1.01 | locus YER002W, strain NOP16, hits give low values 1.01 | locus YER015W, strain faa2, hits give low values 1 | locus YER016W, strain bim1, hits give low values 1.01 | locus YER110C, hits give low values 1.02 | locus YER111C, strain swi4, hits give low values 1 | locus YER155C, strain BEM2 (second series), hits give low values 1.02 | locus YER155C, strain BEM2, hits give low values 1 | locus YER167W, strain BCK2, hits give low values 1 | locus YFR010W, strain ubp6, hits give low values 1.01 | locus YGL078C, strain dbp3, hits give low values 1 | locus YGL086W, strain mad1, hits give low values 0.99 | locus YGL173C, strain kem1, hits give low values 1.02 | locus YGL227W, strain vid30, hits give low values 1 | locus YGL240W, strain doc1, hits give low values 1.01 | locus YGL248W, strain PDE1, hits give low values 1.01 | locus YGL253W, strain hxk2, hits give low values 1 | locus YGR078C, strain PAC10, hits give low values 1 and 1.03 | locus YGR135W, strain pre9, hits give low values 1.03 | locus YGR229C, strain SMI1, hits give low values 0.969 and 1.01 | locus YGR252W, strain gcn5, hits give low values 0.941 | locus YHR013C, strain ard1, hits give low values 1.02 | locus YHR027C, strain rpn1, hits give low values 1.01 | locus YHR030C, strain SLT2, hits give low values 1.01 and 0.966 | locus YHR079C, strain IRE1 (second series), hits give low values 1.02 | locus YHR079C, strain IRE1, hits give low values 0.964 | locus YHR094C, strain hxt1, hits give low values 1.01 | locus YHR129C, strain ARP1, hits give low values 1.02 | locus YHR142W, strain chs7, hits give low values 1.01 | locus YHR200W, strain rpn10, hits give low values 1.01 | locus YIL066C, strain RNR3, hits give low values 1.02 | locus YIL073C, strain SPO22, hits give low values 1.01 | locus YIL125W, strain kgd1, hits give low values 1 | locus YIR030C, strain dcg1, hits give low values 1.01 | locus YJL092W, strain hpr5, hits give low values 1 | locus YJL095W, strain BCK1 (second series), hits give low values 1 | locus YJL095W, strain BCK1, hits give low values 1.02 and 0.967 | locus YJL115W, strain asf1, hits give low values 0.993 | locus YJL129C, strain trk1, hits give low values 1.01 | locus YJL134W, strain LCB3, hits give low values 1.01 | locus YJL154C, strain vps35, hits give low values 1 | locus YJL164C, strain tpk1, hits give low values 1 | locus YJL166W, strain qcr8, hits give low values 1.01 | locus YJL168C, strain set2, hits give low values 1.01 | locus YJL187C, strain SWE1 (second series), hits give low values 1.04 | locus YJL187C, strain SWE1, hits give low values 1.02 | locus YJR043C, strain POL32, hits give low values 1.01 | locus YJR066W, strain TOR1, hits give low values 0.921
